According to PubChem BioAssay (NCATS):
“And” between values parts separate entries of the source, which are not always exact repeats. Equal entries are not always repeated. Records with an inconclusive call do not appear. The source made the active and inactive calls. Unless noted, calls come from the whole dose curve; as a rule, active = well fitted curve in the direction sought with a large enough effect; inconclusive = small, poorly fitted or top-dose-only effect, or another doubt; inactive = no such curve, though single readings can be large; an effect the other way counts as inactive or inconclusive.

Tests used:
[1] = target: DNA repair nuclease/redox regulator APEX1 (Homo sapiens) (UniProt P27695); experiment: qHTS Validation Assay for Inhibitors of the Human Apurinic/apyrimidinic Endonuclease 1 (APE1) (AID 1705; note: potency is the fitted concentration of half-maximal effect;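 for activity change, negative = inhibition: TAMRA fluorescence gain over two minutes as APE1 cuts a quenched THF abasic duplex; % is set by controls: 0 for no effect and ±100 for the full control effect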)
Sequence of DNA repair nuclease/redox regulator APEX1 (Homo sapiens) (P27695 whole entry, looked up): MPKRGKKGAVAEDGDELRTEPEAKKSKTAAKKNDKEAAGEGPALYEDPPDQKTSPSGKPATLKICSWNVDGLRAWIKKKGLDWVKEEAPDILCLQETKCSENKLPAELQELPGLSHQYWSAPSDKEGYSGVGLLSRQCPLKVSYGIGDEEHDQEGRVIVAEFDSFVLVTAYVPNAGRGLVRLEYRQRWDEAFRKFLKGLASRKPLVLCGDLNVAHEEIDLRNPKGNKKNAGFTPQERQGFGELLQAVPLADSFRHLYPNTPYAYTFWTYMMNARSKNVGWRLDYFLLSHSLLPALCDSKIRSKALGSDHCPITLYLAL
Summary of the method: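 Read-out: TAMRA fluorescence (525 nm ex, 598 nm em) from cleavage of a quenched THF abasic-site duplex, 50 nM final; activity taken as intensity change between third and first of three reads 60 s apart.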

[2] = qHTS for differential inhibitors of proliferation of Plasmodium falciparum line 7G8 (AID 1815);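 note: parasite growth measured after three days of incubation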; note: potency is the fitted concentration of half-maximal effect;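 for activity change, negative = inhibition: plate controls were vehicle wells for no effect and reference inhibitor wells for full effect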
[3] = qHTS for differential inhibitors of proliferation of Plasmodium falciparum line GB4 (AID 1816); settings: Potency: Plasmodium falciparum GB4 proliferation inhibition;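 note: parasite growth measured after 72 h incubation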; note: potency is the fitted concentration of half-maximal effect;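 for activity change, negative = inhibition: 0% = vehicle DMSO and -100% = reference inhibitor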
[4] = qHTS for differential inhibitors of proliferation of Plasmodium falciparum line 3D7 (AID 1876); note: potency is the fitted concentration of half-maximal effect
[5] = qHTS for differential inhibitors of proliferation of Plasmodium falciparum line D10 (AID 1877);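 note: parasites grown with compound for 72 h before DNA staining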; note: potency is the fitted concentration of half-maximal effect;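 for activity change, negative = inhibition: plate controls were vehicle wells for no effect and reference inhibitor wells for full effect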
[6] = qHTS for differential inhibitors of proliferation of Plasmodium falciparum line W2 (AID 1883); settings: Potency: Plasmodium falciparum W2 proliferation inhibition;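 note: parasites grown with compound for 72 h before lysis and staining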; note: potency is the fitted concentration of half-maximal effect;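 for activity change, negative = inhibition: 0% = vehicle wells and -100% = control inhibitor wells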
[7] = qHTS for differential inhibitors of proliferation of Plasmodium falciparum line HB3 (AID 1886); settings: Potency: Plasmodium falciparum HB3 proliferation inhibition;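 note: parasites grown with compound for 72 h before SYBR Green readout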; note: potency is the fitted concentration of half-maximal effect;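 for activity change, negative = inhibition: plate controls were vehicle for no effect and reference inhibitor for full effect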
[8] = target: Alpha-galactosidase A (Homo sapiens) (UniProt P06280); experiment: Counterscreen for Glucocerebrosidase Inhibitors: qHTS Assay for Human alpha-Galactosidase at pH 4.5 (AID 992); note: 0% is about no effect
Sequence of Alpha-galactosidase A (Homo sapiens) (P06280 whole entry, looked up): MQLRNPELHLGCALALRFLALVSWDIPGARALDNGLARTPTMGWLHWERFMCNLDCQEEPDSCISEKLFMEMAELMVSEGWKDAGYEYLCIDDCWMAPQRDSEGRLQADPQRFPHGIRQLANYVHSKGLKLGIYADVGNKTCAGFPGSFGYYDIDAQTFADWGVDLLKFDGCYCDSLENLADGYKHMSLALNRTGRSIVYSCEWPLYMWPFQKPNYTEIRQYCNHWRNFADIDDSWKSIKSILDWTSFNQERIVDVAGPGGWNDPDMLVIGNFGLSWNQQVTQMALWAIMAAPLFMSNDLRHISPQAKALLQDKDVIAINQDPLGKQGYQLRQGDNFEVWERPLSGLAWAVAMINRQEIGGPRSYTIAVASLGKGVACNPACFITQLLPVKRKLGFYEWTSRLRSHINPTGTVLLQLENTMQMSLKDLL
Summary of the method: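 Enzyme at 2 nM final was combined with compound (0.7 nM to 77 uM) and 80 uM 4-methylumbelliferyl alpha-D-galactopyranoside in 50 mM citric acid, 0.005% Tween-20, pH 4.5. After 20 min at room temperature, fluorescence was read (Ex 365/Em 440 nm); AC50 came from Hill fits.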

[9] = target: alpha-glucosidase (Oryza sativa, rice) (UniProt Q653V4); experiment: Counterscreen for Glucocerebrosidase Inhibitors: qHTS Assay for Rice alpha-Glucosidase at pH 5.0 (AID 997);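 note: 0% = full activity with enzyme and -100% = basal without enzyme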
Summary of the method: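 Rice alpha-glucosidase (4 nM final) with 400 uM 4-methylumbelliferyl-alpha-D-glucopyranoside in citrate buffer pH 5.0, 20 min at room temperature, stopped at pH 10; fluorescence 365/440 nm, compounds 0.7 nM–77 uM, AC50 from Hill fits.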

[10] = Counterscreen for APE1 Inhibitors: Fluorescent Dye Displacement Validation Assay (AID 1707); note: potency is the fitted concentration of half-maximal effect;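 for activity change, negative = inhibition: plate controls were ThO with dsDNA and no compound for no effect and ThO without dsDNA for full effect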
Summary of the method: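 Thiazole Orange displacement from dsDNA: 250 nM ThO with 50 nM TAMRA-labelled abasic-site (tetrahydrofuran) duplex in 50 mM Tris-HCl pH7.5, 50mM NaCl, 2 mM MgCl2, 0.01% Tween-20. Loss of endpoint fluorescence (ex 480 nm, em 540 nm) flags DNA binders.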

[11] = Cell Viability - LYMP1-002 - Assay at 24 hr (AID 993); note: % is set by controls: 0 for no effect and ±100 for the full control effect
Summary of the method: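 Cells plated 2500/well, 5 hr 37 C; compounds added, 24 hr 37 C; CellTiter-Glo added, 30 min RT; luminescence read. Tetraoctylammonium bromide positive control. Hill-equation AC50.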

[12] = qHTS Assay for Lipid Storage Modulators (AID 1519; calls by dose curve; for activity change, negative = inhibition: % is set by controls: 0 for no effect and ±100 for the full control effect); settings: Drosophila S3 cells, BODIPY lipid droplet/cell ratio, laser cytometry, cells loaded with oleic acid; for activity change, negative = inhibition: at 57.5 µM (top of the series)
Summary of the method: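 Cells seeded at 5,000 per well were treated with compounds over a concentration series and loaded with oleic acid (400 uM, as added). Lipid droplet fluorescence (488 nm excitation, 500-530 nm channel) was read by laser-scanning cytometry and normalized to 20 uM Triacsin C.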

[13] = qHTS for differential inhibitors of proliferation of Plasmodium falciparum line Dd2 (AID 1882); settings: Potency: Plasmodium falciparum Dd2 proliferation inhibition; note: nearly all actives have a fitted effect of over 65% in size; note: potency is the fitted concentration of half-maximal effect;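 for activity change, negative = inhibition: plate controls were DMSO vehicle for no effect and 0.29 µM artemisinin for full effect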
Summary of the method: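 Dd2-infected erythrocytes (0.3% parasitemia, 2.5% hematocrit final) incubated with compound 72 h at 37 C, 5% CO2; lysed with saponin/Triton buffer containing SYBR Green I, incubated overnight in the dark, then read by fluorescence (485/535 nm). Normalized to 0.29 uM artemisinin and DMSO.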

[14] = qHTS Assay for Modulators of Human Peripheral Myelin Protein 22 (PMP22) Expression/Activity (AID 1967; active = well fitted curve in the direction sought with a large enough effect in the signal ratio; the % refers to the signal ratio;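 note: 0% = untreated cells and 100% end not stated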)
Summary of the method: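 Mouse MSC80 Schwann line, Pmp22 promoter–CBG68 reporter, EF-alpha–CBR internal control. 24h compound exposure, 37 °C/5% CO2, DMEM + 10% FBS. Readout: corrected green/red luminescence ratio, normalized to untreated cells; concentration-response curves fitted and classified.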

[15] = target: Endonuclease 4 (Escherichia coli (strain K12)) (UniProt P0A6C1); experiment: Counterscreen for APE1 Inhibitors: qHTS Validation Assay for Inhibitors of Endonuclease IV (AID 1708); note: potency is the fitted concentration of half-maximal effect; for activity change, negative = inhibition: % is set by controls: 0 for no effect and ±100 for the full control effect
Summary of the method: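 Concentration-response counterscreen run identically to the APE1 assay: 15 min room-temperature preincubation of 2 nM enzyme with compound, reaction started with 50 nM quenched abasic DNA, progress taken from kinetic fluorescence.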

[16] = Cell Viability - LYMP2-022 (AID 987);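 note: 0% = DMSO alone and full effect = tetraoctylammonium bromide at 92 µM; nearly all actives have a fitted effect of over 55% in size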
Summary of the method: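 qHTS: human lymphoblastoid cells 2500/well; 5 hr 37 C; cpd added; 24 hr 37 C; CellTiter-Glo, 30 min RT; luminescence. AC50 via Hill fit; tetraoctylammonium bromide positive ctrl.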

[17] = Cell Viability - LYMP2-024 (AID 988);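 note: plate controls were DMSO only for no effect and 92 µM tetraoctylammonium bromide for full effect; nearly all actives have a fitted effect of over 60% in size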
Summary of the method: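 Steps: seed 2500 cells/well, 5 hr 37 C; add compound, 24 hr 37 C; add CellTiter-Glo, 30 min room temperature; read luminescence. AC50 derived by Hill modelling of concentration-dependent ATP loss.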

[18] = Cell Viability - LYMP2-026 (AID 989); note: % is set by controls: 0 for no effect and ±100 for the full control effect; nearly all actives have a fitted effect of over 50% in size
Summary of the method: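 Luminescent ATP signal (CellTiter-Glo, 30 min room temperature) measures viable lymphoblastoid cells after 24 hr compound treatment at 37 C. Decreased ATP reflects acute toxicity; AC50 values come from Hill-equation modeling.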

[19] = Cell Viability - LYMP1-002 - Assay at 40 hr (AID 994);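 note: 0% = DMSO only and full inhibition = 92 µM tetraoctylammonium bromide; nearly all actives have a fitted effect of over 60% in size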
Summary of the method: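 Luminescent ATP signal served as the viability readout, with decreases taken as toxicity. Cells were treated with compounds across a concentration range for 40 hours at 37 C, and AC50 values came from standard Hill modeling.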

[20] = measured here: cell count channel max response
[21] = measured here: lipid channel max response

COc1cc2nc(N3CCN(C(=O)c4ccco4)CC3)nc(N)c2cc1OC
active: Potency [2] 7.94 µM | Potency [3] 12.6 µM | Potency [4] 8.91 µM | Potency [5] 10 µM | Potency [6] 5.01 µM | Potency [7] 10 µM
inactive: Potency [1]

Cc1cc(C(C)(C)C)cc(C)c1CC1=NCCN1
inactive: outcome [8] | outcome [9] | Potency [1] | Potency [10]

COc1ccc(CCN(C)CCCC(C#N)(c2ccc(OC)c(OC)c2)C(C)C)cc1OC (stereo not drawn)
inactive: outcome [11] | Potency [1] | Potency [10]

Cc1ccccc1N1C(=O)c2cc(S(N)(=O)=O)c(Cl)cc2NC1C (stereo not drawn)
inactive: outcome [8] | outcome [9] | activity change, negative = inhibition [12] 5.05% and -0.764% | Potency [1] | Potency [10] | Potency [3] | Potency [4] | Potency [5] | Potency [13] | Potency [7]
11.3% and 51.4%: max response [12, 20]
18.3% and 52%: max response [12, 21]

CN1C2CCC1CC(OC(=O)C(CO)c1ccccc1)C2 (stereo not drawn)
inactive: Potency [1] | Potency [10] | Potency [4] | Potency [5] | Potency [7] | Potency [14]

Cc1ccc(C(=O)Nc2ccc(S(=O)(=O)O)c3cc(S(=O)(=O)O)cc(S(=O)(=O)O)c23)cc1NC(=O)c1cccc(NC(=O)Nc2cccc(C(=O)Nc3cc(C(=O)Nc4ccc(S(=O)(=O)O)c5cc(S(=O)(=O)O)cc(S(=O)(=O)O)c45)ccc3C)c2)c1
inactive: outcome [8] | outcome [9] | activity change, negative = inhibition [12] 2.55% and 9.29%
active: Potency [1] 8.91 µM | Potency [10] 4.47 µM | Potency [15] 4.47 µM | Potency [6] 12.6 µM
-19.7% and 7.39%: max response [12, 20]
-18.9% and 17.7%: max response [12, 21]

CC[N+](CC)(CC)CCOc1cccc(OCC[N+](CC)(CC)CC)c1OCC[N+](CC)(CC)CC
inactive: outcome [8] | outcome [9] | Potency [1] | Potency [10] | Potency [2] | Potency [3] | Potency [4] | Potency [5] | Potency [6] | Potency [7]

CCOC(=O)c1ncn2c1CN(C)C(=O)c1cc(F)ccc1-2
20.1%: max response [12, 20]
21.2%: max response [12, 21]
inactive: outcome [8] | outcome [9] | activity change, negative = inhibition [12] -0.292% | Potency [1] | Potency [10] | Potency [2] | Potency [3] | Potency [4] | Potency [5] | Potency [13] | Potency [6] | Potency [7]

O=c1c(O)c(-c2ccc(O)c(O)c2)oc2cc(O)cc(O)c12
inactive: outcome [8] | outcome [9] | Potency [15]

O=c1c(-c2ccc(O)cc2)coc2cc(O)cc(O)c12
9.16%: max response [12, 21]
15.5%: max response [12, 20]
inactive: outcome [16] | outcome [17] | outcome [18] | outcome [8] | outcome [11] | Potency [19] | outcome [9] | activity change, negative = inhibition [12] -6.97% | Potency [1] | Potency [10] | Potency [15] | Potency [5] | Potency [7]

CC12CC3CC(C)(C1)CC(N)(C3)C2
active: Potency [2] 11.2 µM | Potency [3] 0.891 µM | Potency [13] 5.62 µM | Potency [6] 2.24 µM
inactive: activity change, negative = inhibition [12] 7.67% and 1.43% | Potency [1] | Potency [15] | Potency [5]
26.5% and 20.5%: max response [12, 21]
15.3% and 15.6%: max response [12, 20]

O=C(Nc1ccc([N+](=O)[O-])cc1Cl)c1cc(Cl)ccc1O
inactive: outcome [8] | outcome [9] | Potency [1]
active: Potency [10] 3.98 µM | Potency [2] 1 µM | Potency [3] 0.708 µM | Potency [4] 0.794 µM | Potency [5] 1 µM | Potency [6] 0.794 µM | Potency [7] 0.794 µM

COc1ccccc1N1CCN(CC(O)COc2cccc3ccccc23)CC1 (stereo not drawn)
-17.8%: max response [12, 20]
active: Potency [2] 11.2 µM | Potency [3] 14.1 µM | Potency [6] 10 µM | Potency [7] 12.6 µM
inactive: activity change, negative = inhibition [12] 0.0402% | Potency [1]
-14.9%: max response [12, 21]

CC(COc1ccccc1)N(CCCl)Cc1ccccc1 (stereo not drawn)
23.2%: max response [12, 21]
11.9%: max response [12, 20]
inactive: outcome [11] | Potency [19] | activity change, negative = inhibition [12] 6.18% | Potency [1] | Potency [10]
